Compound activity (PubChem BioAssay)
Methyltransferases: Primary Screen for Target Class Profiling of Small Molecule Inhibitors of Methyltransferases; purified enzyme, MTase-Glo SAH luminescence; hits give low values; calls only at 40 µM; 25,000 tested, 3.9% active; AID 1745853, 2022; call rule not given here
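Each enzyme was assayed with SAM and its substrate. SAH formation detected by MTase-Glo luminescence; single-point 40 uM screen[…].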
Each line names hits and unclear results; the compound was inactive in the other large screens; ! = not active in a repeat. Many of the other results were omitted from the sample, so hits are more common in it than they were.

COc1ccc(N2C(=O)c3cc4occc4n3CC2(C)C(=O)NC2CCCCCC2)cc1Cl (stereo not drawn)	none
Cc1ccc(NC(=O)c2cc3n(n2)CC(C)(C(=O)NC2CCCCCC2)N(C)C3=O)cc1 (stereo not drawn)	none
CCCCN1C(=O)c2cc(C(=O)NCCC)nn2CC1(C)C(=O)NC1CCCC1 (stereo not drawn)	none
Cc1[nH]c(/C=C2\C(=O)Nc3ccc(S(=O)(=O)N(C)c4cccc(Cl)c4)cc32)c(C)c1C(=O)N1CCN(C)CC1	Methyltransferases active
Cc1nc2ccccc2n1CCNS(=O)(=O)c1ccc(F)cc1	none
COc1ccc(/C=C\C(=O)O)c(O[C@@H]2O[C@H](CO)[C@@H](O)[C@H](O)[C@H]2O)c1	none
COCCCNC(=O)C1(C)Cn2nc(-c3ccccc3)cc2C(=O)N1c1ccccc1C (stereo not drawn)	none
CC(=O)NC1CCN(C(=O)c2coc(COc3cccc(C(F)(F)F)c3)n2)C1 (stereo not drawn)	none
COC(=O)c1ccc(OC)cc1O[C@@H]1O[C@H](CO[C@@H]2OC[C@@H](O)[C@H](O)[C@H]2O)[C@@H](O)[C@H](O)[C@H]1O	none
O=C(CCc1nnn2c1CN(Cc1cn[nH]c1-c1ccc(F)cc1)CC2)N1CCCC1	none
COc1ccc(Cl)cc1S(=O)(=O)Nc1ccc2[nH]c(=O)[nH]c2c1	none
COc1ccc(NC(=O)CCc2nnc3n(Cc4ccc(F)cc4)c(=O)c4ccccc4n23)cc1	none
Nc1c(NC/C=C\COc2cc(CN3CCCCC3)ccn2)c(=O)c1=O	Methyltransferases active
O=C(/C=C/c1ccc(O)c(O)c1)OCc1ccccc1O[C@@H]1O[C@H](CO)[C@@H](O)[C@H](O)[C@H]1O	none
Cc1ccc(C(=O)Cn2nc3n(CC(C)C)c(=O)c4ccccc4n3c2=O)cc1	none
CN1C(=O)c2cc(C(=O)NCc3cccc(Cl)c3)nn2CC1(C)C(=O)NC1CCCC1 (stereo not drawn)	none
CCCC1CCC(c2ccc(C(=O)COC(=O)C(Cc3c[nH]c4ccccc34)NC(=O)c3ccc(Cl)cc3)cc2)CC1 (stereo not drawn)	none
Cc1ccccc1CSc1nnc2n(C)c(=O)c3ccc(C(=O)NC4CCCCC4)cc3n12	none
O=C(O)/C=C/c1ccc(O)c(O)c1	none
CCn1c(=O)c(-c2ccc(-c3cncs3)cc2Cl)cc2cnc(Nc3ccc(N4CCN(C)CC4)cc3)nc21	none
Cc1ccc(C)c(N2CCN(C(=O)c3ccc4c(=O)[nH]c5c(C(=O)NC(C)C)sc(=S)n5c4c3)CC2)c1	Methyltransferases active
Cc1cc(S(=O)(=O)NCCN2CCOCC2)ccc1Cl	none
Cc1cccc(Nc2nc(-c3ccncc3)cs2)c1	Methyltransferases active
C/C(=C\CCC(C)(C)O)CCO[C@@H]1O[C@H](CO[C@@H]2O[C@@H](C)[C@H](O)[C@@H](O)[C@H]2O)[C@@H](O)[C@H](O)[C@H]1O	none
COc1ccccc1N1CCN(C(=O)CCc2nnc3n(Cc4ccc(C)cc4)c(=O)c4ccccc4n23)CC1	none
Cc1ccccc1CN1C(=O)c2cc3sccc3n2CC1(C)C(=O)NC1CCCC1 (stereo not drawn)	none
CC(=O)N1CCN(NC(=O)c2ccc(F)cc2)CC1	none
CCN1C(=O)c2cc3ccccc3n2CC1(C)C(=O)NCC(=O)NCc1ccc(C)cc1 (stereo not drawn)	none
CCCN1C(=O)c2c(C(=O)NCc3cccc(C)c3)ncn2CC1(C)C(=O)NCc1ccc(OC)cc1 (stereo not drawn)	none
CN(C(=O)Cn1nc2n(C)c(=O)c3ccc(C(=O)NC4CCCC4)cc3n2c1=O)c1ccccc1	none
CCOC(=O)c1cc2n(n1)CC(C)(C(=O)NC1CCC(C)CC1)N(Cc1cccc(C)c1)C2=O (stereo not drawn)	none
COc1ccc(-c2cc3n(n2)CC(C)(C(=O)NCc2ccccc2)N(c2cc(Cl)ccc2C)C3=O)cc1 (stereo not drawn)	none
CN1CCN(C2CCC(n3cc(-c4ccc(Oc5ccccc5)cc4)c4c(N)ncnc43)CC2)CC1 (stereo not drawn)	Methyltransferases active
COc1ccccc1N1CCN(c2ncnc3n[nH]c(Br)c23)CC1	Methyltransferases active
CN(CCCN1C(=O)c2ccc(-c3ccco3)n2CC1(C)C(=O)NC1CCCC1)Cc1ccccc1 (stereo not drawn)	none
Cn1cnc2c(=O)oc3ccc(S(=O)(=O)NCCc4ccc(Cl)cc4)cc3c21	none
CC1(C)CC(=O)c2c(C(F)(F)F)nn(-c3ccc(C(N)=O)c(NC4CCC(OC(=O)CN)CC4)c3)c2C1 (stereo not drawn)	Methyltransferases active!
CCN(CCCNC(=O)CCCc1nnc2n3nc(C)nc3c3ccccc3n12)c1ccccc1	none
COc1ccccc1N1CCN(C(=O)CCc2nnc3n(Cc4ccc(F)cc4)c(=O)c4ccccc4n23)CC1	none
CC1(C(=O)NC2CCCCC2)Cn2c(cc3occc32)C(=O)N1C1CCCC1 (stereo not drawn)	none
COc1cc(/C=C/C(=O)O[C@H]2[C@H](O)[C@@H](CO)O[C@@]2(CO)O[C@H]2O[C@H](CO)[C@@H](O)[C@H](O)[C@H]2O)cc(OC)c1O	none
C=C1C(=O)O[C@@H]2[C@H]3C(C)=CC(=O)C3=C(C)[C@@H](OC(=O)/C(C)=C\C)[C@H](O)[C@@H]12	none
CN1CCC(CNc2ccc3ncc(-c4cccc(OC(F)(F)F)c4)n3n2)CC1	Methyltransferases active!
COc1ccc(S(=O)(=O)Nc2nc(-c3cccc([N+](=O)[O-])c3)cs2)cc1OC	none
COc1ccc(NC(=O)CCc2nnc3n(Cc4ccccc4Cl)c(=O)c4ccccc4n23)cc1OC	none
Cc1cc(C)c(S(=O)(=O)NCCc2n[nH]c(Cc3ccccc3)n2)cc1C	none
CCc1ccc(N2C(=O)c3cc4sccc4n3CC2(C)C(=O)NC2CCC(C)CC2)cc1 (stereo not drawn)	none
CC[C@H](C)NC(=O)c1sc(=S)n2c1[nH]c(=O)c1cc(Cl)ccc12	Methyltransferases active
CCOC(=O)c1cc2n(n1)CC(C)(C(=O)NC1CCCC1)N(c1ccc(OC)cc1OC)C2=O (stereo not drawn)	none
Cc1ccc(CN2C(=O)c3cc4sccc4n3CC2(C)C(=O)NC2CCCCCCC2)cc1 (stereo not drawn)	none
Cc1ccc(Nc2nccc(N(C)c3ccc4c(C)n(C)nc4c3)n2)cc1S(N)(=O)=O	Methyltransferases active
CCCN1C(=O)c2cc(C(=O)NCCc3ccccc3)nn2CC1(C)C(=O)NC1CCCC1 (stereo not drawn)	none
Cc1cccc(-c2n[nH]n3c2nc(=O)c2ccc(C(=O)N4CCN(c5cc(C)ccc5C)CC4)cc23)c1	none
CC(=O)Nc1ccc(Nc2nc3c(S(=O)(=O)c4cc(C)ccc4C)nnn3c3ccccc23)cc1	none
